For experiment [1], the target named is Lysosomal acid glucosylceramidase (Homo sapiens) (UniProt P04062). Description: Glucocerebrosidase-p2 (AID 348; in the data active = potency below about 10 µM; note: potency is the fitted concentration of half-maximal effect). The following applies: purified GBA, blue fluorogenic substrate, 40 min. The essentials: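 Normal human glucocerebrosidase (0.2 nM) with blue fluorogenic substrate (80 uM final) in citrate/phosphate pH 5.9 with 10mM sodium taurocholate, 0.01% tween-20; 40 min RT, NaOH/glycine stop; fluorescence Ex 365/Em 440; AC50 from a titration from 0.6 nM upwards.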
Sequence of Lysosomal acid glucosylceramidase (Homo sapiens) (P04062 whole entry, looked up): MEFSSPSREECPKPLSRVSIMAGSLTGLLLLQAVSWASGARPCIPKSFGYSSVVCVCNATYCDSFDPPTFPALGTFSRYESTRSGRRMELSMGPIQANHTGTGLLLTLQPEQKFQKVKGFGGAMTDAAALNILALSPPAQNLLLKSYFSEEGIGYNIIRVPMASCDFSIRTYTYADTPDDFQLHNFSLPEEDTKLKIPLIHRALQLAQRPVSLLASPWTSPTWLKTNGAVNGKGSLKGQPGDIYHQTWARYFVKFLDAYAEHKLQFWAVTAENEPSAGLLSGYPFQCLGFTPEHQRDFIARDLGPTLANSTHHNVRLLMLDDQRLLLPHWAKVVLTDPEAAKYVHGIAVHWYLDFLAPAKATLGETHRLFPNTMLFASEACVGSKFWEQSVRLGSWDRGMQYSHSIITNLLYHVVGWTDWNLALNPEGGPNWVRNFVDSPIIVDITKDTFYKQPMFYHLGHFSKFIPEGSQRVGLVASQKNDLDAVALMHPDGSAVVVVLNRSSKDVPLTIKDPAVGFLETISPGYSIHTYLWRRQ

The nature of experiment [2]: AP1 Signaling Pathway (AID 357).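 Note: ME-180 reporter cells stimulated with EGF at its EC50 level; % is set by controls: 0 for no effect and ±100 for the full control effect.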 The following applies: ME-180 AP-1-bla reporter, EGF-induced, beta-lactamase ratio, 5 h; at 7.69 µM (top of the series) unless noted. Put shortly:
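Cells are seeded overnight, exposed to compound titrations and an EC50 level of EGF for 5 hours at 37 °C, then loaded with CCF4 dye for 2.5 hours. Beta-lactamase activity under the AP-1 element is read as a blue/green ratio.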

The nature of experiment [3]: NFAT Signaling Pathway (AID 444).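 Note: carbachol stimulus at about its EC50 of 1 µM final; % is set by controls: 0 for no effect and ±100 for the full control effect.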 The following applies: Jurkat NFAT-bla M1, carbachol, beta-lactamase ratio, 5 h; at 7.69 µM (top of the series) unless noted. Put shortly:
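Jurkat cells with NFAT-driven β-lactamase reporter and co-expressed M1 receptor, stimulated with carbachol (final 1 uM, ~EC50), compound titration, 5 h at 37 °C. CCF4 loaded 1 h at RT; 460/530 nm ratio gave %activity and AC50.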

The nature of experiment [4]: Stat Signaling Pathway (AID 446).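 Note: ME-180 cervical cancer cells given 40 pM IL-6 alongside compound; SIE-controlled beta-lactamase reporter measured as 460/530 nm FRET emission ratio; % is set by controls: 0 for no effect and ±100 for the full control effect.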 The following applies: ME-180 SIE beta-lactamase reporter, IL-6 stimulated, 5 h; at 7.69 µM (top of the series) unless noted. Put shortly:
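Normalization used AC90 stimulation (300 pM IL-6) and AC90 inhibition (125 nM pan-JAK inhibitor at 40 pM IL-6). The underlying signal is SIE-driven beta-lactamase in ME-180 cells after 5 h IL-6 exposure with compound.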

Experiment [5] concerns the target Glucocorticoid receptor (Homo sapiens) (UniProt P04150). Description: GR-EFC Redistribution (AID 451; calls by dose curve; note: potency is the fitted concentration of half-maximal effect). The following applies: CHO-K1 GR-EFC translocation, beta-gal luminescence, 2 h. Put shortly: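 CHO-K1 cells expressing nuclear EA and GR-ED fragments of b-gal; compounds titrated up to 46 uM final, 2 h at 37 C. GR nuclear translocation read as complemented b-gal luminescence after 1 h RT detection.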

Experiment [6] has as its target Mitogen-activated protein kinase 10 (Mus musculus) (UniProt Q61831). Description: JNK3 AlphaScreen Assay (AID 530).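 Note: kinase came from lysate of stimulated human HepG2 cells; signal reports phosphorylation of biotinylated GST-cJun 1-79 at Ser73 with 10 µM ATP; % is set by controls: 0 for no effect and ±100 for the full control effect.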 The following applies: JNK3 lysate, c-Jun phosphorylation; series mostly up to 57.1 µM. The essentials:
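HepG2 lysate (IL-1b/TNFa pre-activated) + biotin-GST-cJun 1-79 + anti-pSer73 cJun; cpd titration, 15 min RT; ATP 10 uM start; Tris pH 7.6, MgCl2, DTT, vanadate; beads in EDTA buffer; AlphaScreen.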
For orientation: Alpha assays give light when donor and acceptor beads are brought close together.

In experiment [7] the target is 3',5'-cyclic-AMP phosphodiesterase 4B (Homo sapiens) (UniProt Q07343). In words: qHTS Assay for Inhibitors of PDE-IV (AID 607; active = well fitted activation curve with a large enough effect in the main read-out, with a control signal flat, not every such curve was filed as active; note: % of control where 0% means no effect). The following applies: HEK293 ACTOne CNG channel cells, membrane potential fluorescence; series mostly up to 22.9 µM. Put shortly:
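HEK293 ACTOne cells with CNG channel (1000/well), endogenous PDE4; membrane potential dye, compounds up to 22.9 uM final. Fluorescence Ex 535/Em 590; RO 20-1724 (100 uM final) as reference.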
(In general: Quantitative high-throughput screening tests each substance at several concentrations.)

Experiment [8] is described as follows: qHTS Assay for Identification of Small Molecule Agonists for Hypoxia Response Element Signaling Pathway (AID 914; active = well fitted activation curve with a large enough effect in the signal ratio, with a control signal flat, not every such curve was filed as active; the % refers to the signal ratio; note: % of control where 0% means no effect). The following applies: ME-180 (cervical carcinoma) HRE-bla reporter, beta-lactamase ratio, CoCl2, 17 h; activation: active compounds read high. The essentials:
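ME-180 cells carrying an HRE-driven beta-lactamase reporter were treated with compounds in a titration series plus an EC50 level of CoCl2 for 17 h at 37 degrees Celsius; CCF4 readout as the 460nm/530nm ratio gave AC50 values.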

The nature of experiment [9]: Primary qHTS for small molecule stabilizers of the endoplasmic reticulum resident proteome: Secreted ER Calcium Modulated Protein (SERCaMP) assay (AID 1508630; active = well fitted curve in the direction sought with a large enough effect; an effect the other way counts as inactive or inconclusive; note: % is set by controls: 0 for no effect and ±100 for the full control effect). The following applies: SH-SY5Y GLuc-SERCaMP (Gaussia luciferase released on ER calcium loss) secretion, thapsigargin, luminescence; series mostly up to 38.4 µM. Put shortly: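 The SH-SY5Y reporter protocol was run at 3 concentrations up to 38.3 uM (primary) or 11 concentrations (follow-up): 16 h compound, 100 nM thapsigargin for 4 h, then extracellular luciferase luminescence.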

For experiment [10], the target named is Cytochrome P450 3A4 (Homo sapiens) (UniProt P08684). In words: qHTS Assay for Inhibitors and Substrates of Cytochrome P450 3A4 (AID 884; active = well fitted curve in the direction sought with a large enough effect; an effect the other way counts as inactive or inconclusive; note: nearly all actives have a fitted effect of over 50% in size; note: potency is the fitted concentration of half-maximal effect). The following applies: recombinant CYP3A4, Luciferin-PPXE luminescence; series mostly up to 57.1 µM. Put shortly:
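Luminescent readout of luciferin produced by CYP3A4 (20 nM) dealkylation of Luciferin-PPXE, 25 uM (its KM). NADPH-driven reaction ran 60 min at RT after 10 min compound preincubation; data scaled to 57 uM ketoconazole as 100% inhibition.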

The target is the same in experiment [11]. In words: qHTS Assay for Activators of Cytochrome P450 3A4 (AID 885; active = well fitted curve in the direction sought with a large enough effect; an effect the other way counts as inactive or inconclusive; note: nearly all actives have a fitted effect of over 65% in size; note: potency is the fitted concentration of half-maximal effect). The following applies: recombinant CYP3A4, Luciferin-PPXE luminescence, 60 min; series mostly up to 57.1 µM. Put shortly: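 Human CYP3A4 dealkylates Luciferin-PPXE to luciferin, which luciferase detection converts to light. Substrate was at its KM (25uM), buffer 200mM KPO4, reaction 60 min at RT.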

The target of experiment [12] is Glucocorticoid receptor (Homo sapiens) (UniProt P04150). Description: GR-GFP Redistribution (AID 450;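 active = compounds whose dose series gives a full or clear partial fitted curve of increased nuclear translocation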; note: potency is the fitted concentration of half-maximal effect). The following applies: U2OS GR-GFP nuclear translocation, laser cytometry, 2 h.
Sequence of Glucocorticoid receptor (Homo sapiens) (P04150 whole entry, looked up, the tested form may be a part): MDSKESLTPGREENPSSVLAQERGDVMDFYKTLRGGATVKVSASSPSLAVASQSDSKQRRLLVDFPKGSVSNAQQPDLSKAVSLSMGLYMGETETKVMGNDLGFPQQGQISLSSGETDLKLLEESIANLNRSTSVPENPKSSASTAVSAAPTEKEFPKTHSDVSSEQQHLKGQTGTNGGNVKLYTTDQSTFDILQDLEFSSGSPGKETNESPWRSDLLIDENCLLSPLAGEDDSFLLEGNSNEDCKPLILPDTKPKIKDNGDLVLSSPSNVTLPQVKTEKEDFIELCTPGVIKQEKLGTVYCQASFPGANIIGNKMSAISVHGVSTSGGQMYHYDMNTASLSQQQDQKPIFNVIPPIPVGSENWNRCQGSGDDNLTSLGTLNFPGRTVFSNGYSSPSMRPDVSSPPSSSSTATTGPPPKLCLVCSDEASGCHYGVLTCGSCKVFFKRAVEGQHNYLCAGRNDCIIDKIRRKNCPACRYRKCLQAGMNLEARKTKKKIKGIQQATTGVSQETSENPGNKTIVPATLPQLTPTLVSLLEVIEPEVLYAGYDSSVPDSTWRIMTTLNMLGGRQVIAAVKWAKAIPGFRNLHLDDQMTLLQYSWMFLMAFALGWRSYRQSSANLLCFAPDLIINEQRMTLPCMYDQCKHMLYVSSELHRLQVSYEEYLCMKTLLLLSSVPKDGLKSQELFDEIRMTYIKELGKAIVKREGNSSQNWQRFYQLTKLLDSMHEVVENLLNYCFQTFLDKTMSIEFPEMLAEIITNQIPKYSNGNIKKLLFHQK

Values without a mark were called inactive. Records with an inconclusive call do not appear. Calls of active or inactive are those of the source. Unless noted, calls come from the whole dose curve; as a rule, active = well fitted curve in either direction with a large enough effect (not every such curve was filed as active); inconclusive = small, poorly fitted or top-dose-only effect, or another doubt; inactive = flat fitted curve, though single readings scatter.

Sequence of 3',5'-cyclic-AMP phosphodiesterase 4B (Homo sapiens) (Q07343 whole entry, looked up): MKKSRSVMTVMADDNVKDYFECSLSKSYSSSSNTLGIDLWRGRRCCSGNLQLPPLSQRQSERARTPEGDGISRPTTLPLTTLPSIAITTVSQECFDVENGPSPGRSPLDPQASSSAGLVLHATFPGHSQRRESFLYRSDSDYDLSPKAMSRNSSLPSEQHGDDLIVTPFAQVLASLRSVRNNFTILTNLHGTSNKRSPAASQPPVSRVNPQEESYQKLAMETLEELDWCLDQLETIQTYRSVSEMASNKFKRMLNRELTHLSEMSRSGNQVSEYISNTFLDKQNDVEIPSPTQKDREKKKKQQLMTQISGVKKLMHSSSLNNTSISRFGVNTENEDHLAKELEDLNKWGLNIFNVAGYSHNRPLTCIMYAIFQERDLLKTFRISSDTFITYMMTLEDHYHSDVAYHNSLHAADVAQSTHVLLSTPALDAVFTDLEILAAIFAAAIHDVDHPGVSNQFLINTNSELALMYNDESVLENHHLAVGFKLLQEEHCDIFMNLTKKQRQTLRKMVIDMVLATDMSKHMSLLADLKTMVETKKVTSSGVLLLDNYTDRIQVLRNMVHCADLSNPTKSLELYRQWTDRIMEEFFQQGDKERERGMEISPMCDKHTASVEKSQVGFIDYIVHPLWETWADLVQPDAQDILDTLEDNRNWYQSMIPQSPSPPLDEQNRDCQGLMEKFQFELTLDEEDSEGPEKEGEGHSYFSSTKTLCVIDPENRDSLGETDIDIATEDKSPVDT
Sequence of Cytochrome P450 3A4 (Homo sapiens) (P08684 whole entry, looked up): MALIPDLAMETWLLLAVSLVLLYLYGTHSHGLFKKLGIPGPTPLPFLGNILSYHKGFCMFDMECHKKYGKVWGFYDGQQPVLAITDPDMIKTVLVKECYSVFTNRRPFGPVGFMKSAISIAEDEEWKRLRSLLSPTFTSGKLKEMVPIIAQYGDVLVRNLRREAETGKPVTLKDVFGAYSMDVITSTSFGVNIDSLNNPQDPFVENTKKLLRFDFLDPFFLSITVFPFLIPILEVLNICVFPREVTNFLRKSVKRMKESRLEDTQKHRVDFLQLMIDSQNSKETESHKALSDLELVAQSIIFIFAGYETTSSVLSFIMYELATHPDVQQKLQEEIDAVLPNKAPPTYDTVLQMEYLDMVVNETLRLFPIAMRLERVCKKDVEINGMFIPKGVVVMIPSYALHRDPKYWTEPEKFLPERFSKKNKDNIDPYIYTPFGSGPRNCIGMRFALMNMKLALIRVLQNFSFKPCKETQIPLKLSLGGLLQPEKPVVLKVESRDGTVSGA

Regarding `CC(=O)N1CCC2(CC1)CCN(c1ccccc1)CC2`, the Potency in experiment [1] was over 11.4 µM; in experiment [5], over 46 µM. Moreover, the activity change, negative = inhibition in [2] is 16.1%; in experiment [3], -0.227%. Moreover, in experiment [4], the activity, negative = inhibition was 2.99%. The Potency result in [6] and in experiment [7] was “inactive” throughout. The activation in [8] is -2.78%. The outcome in [9] was inactive.
In the case of `COc1ccc(C(=O)N2CCC3(CCN(Cc4nccs4)CC3)CC2)cc1`, the Potency is over 11.4 µM in experiment [1] and over 46 µM in experiment [5]. The figures for the activity change, negative = inhibition in experiment [2] and in experiment [3] were -14.6% and -8.01%, respectively. Further, the activity, negative = inhibition in [4] was -11.9%. Besides, the Potency entry in experiment [6], in experiment [7] and in [10] was “inactive” in each case. The outcome in [9] was inactive.
For `COC(=O)N1CCC2(CCCN(c3ncccn3)C2)CC1`, the Potency in [1] was over 11.4 µM; in experiment [5], over 46 µM. For the same compound, the activity change, negative = inhibition was -15% in [2] and 6.41% in experiment [3]. The activity, negative = inhibition in experiment [4] was 1.72%. Moreover, the Potency result in [6] and in experiment [7] was “inactive” each time. Further, the activation in experiment [8] was 12.6%. Further, the result in experiment [9] was inactive.
In the case of `O=C(Nc1cccc(F)c1)N1CCC2(CC1)CCN(C(=O)c1ccncc1)CC2`, the figures for the Potency in experiment [1] and in experiment [5] were over 11.4 µM and over 46 µM, respectively. Moreover, the activity change, negative = inhibition in [2] was -9.1%; in experiment [3], -6.93%. Besides, in experiment [4], the activity, negative = inhibition was -7.63%. In addition, the Potency entry in [6], in experiment [7] and in experiment [11] was “inactive” throughout. Also, the outcome in experiment [9] was inactive.
As to `Cn1cccc1C(=O)N1CCC[C@@]2(CCN(c3cccc(-c4ccccc4)c3)C2)C1`, the Potency in [1] was over 11.4 µM; in experiment [5], over 46 µM; in experiment [10], 7.94 µM (active). In addition, the activity change, negative = inhibition in experiment [2] is -10.7%; in [3] it was -10.5%. In addition, the activity, negative = inhibition in experiment [4] is -14.4%. Moreover, in [11], the Potency entry was “inactive”. Further, the result in experiment [9] was inactive.
Consider `O=C(c1cccc(F)c1)N1CCC2(CC1)CN(c1ccccc1)C2`, for which the Potency was over 11.4 µM in experiment [1], over 46 µM in experiment [5] and 7.94 µM (active) in experiment [11]. Also, the activity change, negative = inhibition in experiment [2] is -0.575%; in [3], 6.14%. Also, the activity, negative = inhibition in experiment [4] was -1.57%. Besides, the Potency result in [6], in experiment [7] and in experiment [10] was “inactive” in each case. Also, the result in experiment [9] was inactive.
As to `COCC(=O)N1CCC2(CC1)CCN(c1ccc(-c3ccccc3)cc1)CC2`, the Potency in experiment [1] is over 11.4 µM; in [5], over 46 µM. Further, the values for the activity change, negative = inhibition in [2] and in experiment [3] were -8.62% and 2.65%, respectively. The activity, negative = inhibition in experiment [4] is -21.1%. The Potency entry in experiment [6], in experiment [7] and in [10] was “inactive” throughout. In addition, in experiment [9], the result was inactive.
Turning to `CC(=O)N1CCC2(CCCN(c3ncccn3)C2)CC1`, the Potency was over 11.4 µM in experiment [1] and over 46 µM in experiment [5]. Further, the values for the activity change, negative = inhibition in experiment [2] and in experiment [3] were -18.1% and 4.89%, respectively. In [4], the activity, negative = inhibition is -2.74%. Besides, the Potency result in [6] and in experiment [7] was “inactive” each time. For the same compound, the result in experiment [9] was inactive.
For the compound `O=C(Nc1ccccc1)N1CCCC2(CCN(C(=O)c3csnn3)CC2)C1`, the results for the Potency in experiment [1] and in experiment [5] were over 11.4 µM and over 46 µM, respectively. In addition, the activity change, negative = inhibition was -9.89% in experiment [2] and -7.97% in [3]. Besides, the activity, negative = inhibition in [4] was -7.07%. Moreover, the Potency result in experiment [6], in experiment [7] and in experiment [11] was “inactive” throughout. Further, in [9], the outcome was inactive.
As to `Cc1noc(C)c1C(=O)N1CCC2(CC1)CCN(C(c1ccccc1)c1ccccc1)CC2`, the Potency is over 11.4 µM in experiment [1] and over 46 µM in [5]. Moreover, the activity change, negative = inhibition in experiment [2] is -6.81%. Besides, the activity, negative = inhibition in [4] is 10.1%. Besides, the Potency result in [6] is “inactive”. Also, the activation in experiment [8] was -2.4%. In addition, the outcome in [9] was inactive.
`O=C(c1cnccn1)N1CCC2(CC1)CN(Cc1ccccc1)C2`: the Potency in experiment [1] is over 11.4 µM; in experiment [5], over 46 µM. In addition, in [2], the activity change, negative = inhibition was -15.8%. Further, the activity, negative = inhibition in experiment [4] was 2.48%. Besides, the Potency entry in [6] and in experiment [7] was “inactive” each time. In addition, the activation in experiment [8] is 6.71%. Also, the outcome in [9] was inactive.
`O=S(=O)(c1ccccc1)N1CCC2(CCCN(c3ccncc3)C2)CC1`: the Potency in [1] was over 11.4 µM; in [5] it was over 46 µM. Besides, the activity change, negative = inhibition in [2] was 22.1%. For the same compound, the activity, negative = inhibition in [4] is 9.67%. For the same compound, the Potency entry in [6] and in experiment [7] was “inactive” in each case. Moreover, the result in experiment [9] was inactive.
As for `COCCn1c(=O)c(-c2cccs2)nc2cnc(OCc3ccccc3)nc21`, the Potency in experiment [1] is over 11.4 µM; in [12], over 9.22 µM; in [5], over 46 µM. The activity change, negative = inhibition in experiment [2] is 2.42%; in experiment [3], 4.34%. Besides, the Potency entry in experiment [6] and in experiment [11] was “inactive” in each case. Further, the result in [9] was inactive.
For `CC(=O)N1CCC2(CCN(Cc3ccc(C#N)cc3)CC2)CC1`, the figures for the Potency in experiment [1] and in experiment [5] were over 11.4 µM and over 46 µM, respectively. Also, the activity change, negative = inhibition in experiment [2] was -3.09%. The activity, negative = inhibition in experiment [4] was 6.19%. In addition, the Potency result in experiment [6] and in experiment [7] was “inactive” each time. Moreover, the outcome in experiment [9] was inactive.
Take `O=S(=O)(c1ccccc1)N1CCC2(CCCN(Cc3ccccc3)C2)CC1`: the Potency was over 11.4 µM in experiment [1] and over 46 µM in [5]. Besides, the activity change, negative = inhibition in [2] was 10.9%. In experiment [4], the activity, negative = inhibition is 5.57%. The Potency result in [6] and in [7] was “inactive” throughout. The result in experiment [9] was inactive.
With `N#Cc1cccc(NC(=O)N2CC3(CCN(C(=O)c4cnccn4)CC3)C2)c1`, the values for the Potency in experiment [1] and in experiment [5] were over 11.4 µM and over 46 µM, respectively. Besides, the activity change, negative = inhibition was -10.3% in experiment [2] and 14.6% in experiment [3]. The Potency result in [6], in [7] and in experiment [10] was “inactive” throughout. Further, in experiment [9], the outcome was inactive.
As to `O=C(c1csnn1)N1CCC2(CCCN(c3ccccn3)C2)CC1`, the Potency is over 11.4 µM in [1] and over 46 µM in experiment [5]. Besides, in experiment [2], the activity change, negative = inhibition was -4.82%. The activity, negative = inhibition in [4] is 9.35%. Further, the Potency entry in [6] and in [7] was “inactive” throughout. Besides, the outcome in [9] was inactive.

The values above are taken from PubChem BioAssay (NCATS).
